# From PubChem BioAssay
# FBPA Giardia inh: Giardia lamblia aldolase inhibition | A8B2U2 | purified Giardia FBPA | Potency, µM (doses to about 59.6 µM), most hits filed as inhibitors | 290,000 tested, 0.71% active | AID 2451; also: nearly all actives have a fitted effect of over 55% in size
#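 Giardia FBPA (40 nM reagent) was preincubated 10 min at RT with compound (up to 57.5 uM final), then substrate plus GAPDH/TPI/NAD/arsenate coupling system with diaphorase/resazurin was added; resorufin fluorescence (525/598 nm) was read after 20 min.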
# Shiga toxin inh: Shiga toxin inhibition; AID 2315; Vero cells, Shiga toxin protein synthesis inhibition reporter; 290,000 tested, 9.2% active; inhibition, % at 38.7 µM; in the data active = inhibition mostly above about 28%, no sharp cut-off; inactive = mostly below about 43%
# NS1 function inh: inhibitors of influenza NS1 protein function; Potency, µM (highest dose often 46.1 µM); 270,000 tested, 0.4% active; calls by dose curve; also: actives are rising curves; nearly all actives have a fitted effect of over 50% in size
#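 S. cerevisiae expressing influenza A NS1, grown in glucose, washed, then diluted 1:100 into pH 6.0 -URA galactose medium with 23 nl compound. Growth recovery read as OD600; NS1-free strain serves as control.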
# LmPK inh: inhibitors of Leishmania mexicana pyruvate kinase; Q27686; purified LmPK, Kinase-Glo ATP luminescence, 1 h; Potency, µM (doses to about 57.5 µM), most hits filed as inhibitors; 290,000 tested, 0.37% active; AID 1721
# Target sequence (Q27686 whole entry, looked up): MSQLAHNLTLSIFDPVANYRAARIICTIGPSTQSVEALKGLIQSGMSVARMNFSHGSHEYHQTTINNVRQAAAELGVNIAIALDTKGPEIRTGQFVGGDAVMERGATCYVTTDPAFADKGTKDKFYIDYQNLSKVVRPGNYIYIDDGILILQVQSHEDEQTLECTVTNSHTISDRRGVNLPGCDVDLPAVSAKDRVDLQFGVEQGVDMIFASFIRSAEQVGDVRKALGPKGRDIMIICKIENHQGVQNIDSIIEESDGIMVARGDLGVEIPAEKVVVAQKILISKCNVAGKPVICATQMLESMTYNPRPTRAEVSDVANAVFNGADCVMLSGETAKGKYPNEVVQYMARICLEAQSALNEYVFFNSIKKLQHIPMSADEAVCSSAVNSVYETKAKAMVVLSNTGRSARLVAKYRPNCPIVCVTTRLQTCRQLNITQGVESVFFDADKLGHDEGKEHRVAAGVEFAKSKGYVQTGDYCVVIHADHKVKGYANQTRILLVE
#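 In 50 mM imidazole pH 7.2 with 7 mM MgCl2, LmPK (0.1 nM) turned over PEP (0.5 mM) and ADP (0.1 mM) for 1 h at room temperature. Luciferase read-out of ATP.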
# Cycloheximide cs: counter-screen for Shiga toxin inhibitors: cycloheximide protein synthesis inhibition; cell reporter, cycloheximide protein synthesis inhibition counterscreen; max response, %; 300,000 tested, 12% active; in the data active = max response mostly above about 13%, no sharp cut-off; inactive = mostly below about 14%; also: read at 38.3 µM for the half of the compounds with a filed dose
# A number is an active result; n = inactive; u = inconclusive; x = not tested or not shown; [ ] = another dose, or the depositor's remark. An excerpt weighted towards active compounds, which were near 14% of everything screened. Unless noted, calls follow the shape of the dose curve; as a rule, active = well fitted curve in the direction sought with a large enough effect; inconclusive = small, poorly fitted or top-dose-only effect, or another doubt; inactive = no such curve, though single readings can be large; an effect the other way counts as inactive or inconclusive.
SMILES,FBPA Giardia inh,Shiga toxin inh,NS1 function inh,LmPK inh,Cycloheximide cs
COc1ccc(CNC(=O)Nc2ccc(OC)cc2)cc1,n,n,n,n,n
O=C(NCCc1ccc(F)cc1)c1ccc([N+](=O)[O-])cc1,n,66.8,n,n,33.8
C/C(=N\NC(=O)c1c(C)nc2ccccn12)c1ccc(N2CCOCC2)cc1,n,n,n,n,27.5
Cc1ccc(NC(=O)C2=C(O)c3sccc3N(C)S2(=O)=O)cc1,n,n,n,n,23
CN1CCC[C@@H](CC2c3ccccc3Sc3ccccc32)C1,n,x,x,x,x
O=C(CC1(O)C(=O)Nc2ccccc21)c1ccc(-n2cnnn2)cc1 (centres undefined),n,n,x,n,24
Oc1ccc(-c2nccc(-c3ccc(Cl)cc3)n2)cc1,n,123,x,n,53
CC(C)CCNC(=O)C1CCC(CNS(=O)(=O)c2cccc3nsnc23)CC1 (centres undefined),x,n,n,n,n
Cc1cc(C)c(NC(=O)c2cc(S(=O)(=O)N3CCOCC3)ccc2F)c(C)c1,n,n,n,n,n
COc1ccc2[nH]c(=O)c(CN(Cc3cccnc3)Cc3nnnn3CC3CCCO3)cc2c1 (centres undefined),n,n,n,n,n
Cc1cccc2sc(NC(=O)C3CCCO3)nc12 (centres undefined),n,111,n,n,32
N#C/C(=N/Nc1ccccc1F)C(=N)N1CCOCC1,n,n,n,n,34
COc1cc(C(=O)Oc2cccc(C)c2)cc(OC)c1OC,n,n,n,n,n
CN(Cc1ccccc1)C(=O)N[C@@H](Cc1ccccc1)C(=O)O,n,n,n,n,n
COc1cccc(OCc2cc(C(=O)N(C)CCOc3ccc(C)cc3)no2)c1,x,75,n,n,68
CCOC(=O)c1c(C)[nH]c(N=Nc2cccc(C)c2)c1C,n,130,n,n,64
O=C(Nc1ccc2c(c1)OCCO2)c1cccnc1,n,58.7,n,n,24.7
Cc1ccc(C(=O)/C=C/c2cc(Br)cc(Br)c2O)o1,n,n,n,n,n
Cc1cc(=O)[nH]c(N/N=C/c2ccccn2)n1,u,n,n,n,14
COc1cccc(C(=O)NCCC2=CCCCC2)c1,n,74.2,n,n,30.2
O=S1(=O)CCN(Cc2csc(-c3cccs3)n2)CC1,n,68,n,u,31
CSCCNC(=O)c1ccc(OC2CCN(S(=O)(=O)N(C)C)CC2)cc1,n,x,n,n,n
Cc1ccc(Sc2ccccc2CN(C)C)c(N)c1,n,n,x,x,25.4
Fc1ccccc1CSc1nc2ccccc2[nH]1,n,86.1,n,u,53.6
C=C(C)Cn1c(-c2ccc(OC)cc2)nc2ccccc21,n,n,n,n,n
SMILES,FBPA Giardia inh,Shiga toxin inh,NS1 function inh,LmPK inh,Cycloheximide cs
Cc1ccc(Sc2c([N+](=O)[O-])c(=O)n(C)c3ccccc23)cc1,n,n,n,n,10
Cc1cc(=O)[nH]c(N/N=C/c2cccc(Br)c2)n1,n,x,n,n,15
O=c1c2ccccc2[nH]c(=S)n1CCc1ccccc1,n,69,n,n,33
COc1ccc(N2CC(C(=O)NC3CCSC3=O)CC2=O)cc1 (centres undefined),n,n,n,n,n
CC(C)CC(NC(=O)C1CCC(=O)N1C(=O)OCc1ccccc1)C(=O)NC(Cc1ccccc1)C(N)=O (centres undefined),n,n,n,n,n
Cc1ccc(-c2ccc(/C=N/NC(N)=S)o2)cc1,n,58,n,n,28
O=C(N1CCN(c2ccccn2)CC1)C(Cl)(Cl)Cl,n,34,n,n,28
O=C(CCC1CCCN(C(=O)C2(c3ccccc3)CC2)C1)N1CCN(c2ccccn2)CC1 (centres undefined),n,n,n,n,20
CC(=O)c1ccc(OC2C=CC(c3ccc(Cl)cc3)OC2CO)cc1 (centres undefined),n[12.9 µM],x,x,x,x
Cc1nc(SCC(=O)N2CCc3ccccc32)n[nH]1,n,n,n,n,33.1
CC1=C(/C=C/c2ccccc2)CCN(C)C1,n,n,n,n,33
CCOc1ccc(-c2nc(-c3cccs3)c(CC(=O)O)s2)cc1OC,n,n,x,n,24
Cn1c(SCC(=O)C(C)(C)C)nnc1-c1cccnc1,n,n,n,n,n
Cc1ccc(S(=O)(=O)N(C)/N=C/c2ccc(N(C)C)cc2)cc1,n,70,n,n,57
COC(=O)c1ccc(N/N=C/c2cc([N+](=O)[O-])cc(OC)c2O)cc1,n,n,n,n,n
CCOC(Cn1c(-c2ccc(OC)cc2)nc2ccccc21)OCC,n,n,n,n,n
COc1cccc(Oc2coc3cc(OC(=O)N4CCOCC4)ccc3c2=O)c1,n,n,n,n,n
CCOC(=O)Cc1csc(NC(=O)CN2CCN(c3ccccc3)CC2)n1,u,x,n,n,n
Cc1csc(NC(=O)c2ccncc2)n1,n,n,n,n,n
O=C(Nc1nc(=O)c2ccccc2s1)c1ccccc1,u,95,n,n,46
Cc1oc(-c2ccc(Cl)cc2)nc1CN1CCC(C(=O)NCCCN2CCCC(C)C2)CC1 (centres undefined),x,n,n,n,n
c1ccc(-c2nc(-c3ccccn3)nc(-c3ccccn3)n2)nc1,u,n,n,n,n
CCOc1ccc2nc(N=NC3=C(O)CC(C)(C)CC3=O)sc2c1,n,n,n,n,n
CNCC(O)c1cccc(O)c1 (centres undefined),n,x,x,x,x
O=C(O)c1ccc(N=Nc2c(O)[nH]c3ccccc23)cc1,n,56,n,14µM,39
SMILES,FBPA Giardia inh,Shiga toxin inh,NS1 function inh,LmPK inh,Cycloheximide cs
N[C@@H](CNO)C(=O)O,x,x,n,x,x
COc1cc(/C=C/c2nc3ccccc3c(=O)[nH]2)ccc1OC(F)F,n,n,n,n,29
O=C(O)c1cccc(Cn2c(Cl)c(/C=N/NC(=O)c3ccc(O)cc3)sc2=O)c1,n,n,n,n,n
COCCn1c(=O)c(-c2cccc(C#N)c2)nc2cnc(N3CCOCC3)nc21,n,x,x,x,x
O=C(Nc1cccc(S(=O)(=O)N2CCCCC2)c1)Nc1ccc(Cl)cc1Cl,n,n,n,n,n
COc1ccc(-c2cnc(N)n2C)cc1,n,n,n,n,n
Cc1cc2c(c(C)c1Cl)C(c1ccc3c(c1)OCO3)CC(c1ccccc1)O2 (centres undefined),n,n,x,x,n
C/C(=N\OC(=O)NC(C)C)c1sc(-c2ccc(Cl)cc2)nc1C,n,112,n,n,34
O=C(Nc1nnc(-c2ccc3c(c2)CCCC3)o1)c1ccc(Cl)cc1Cl,u,n,n,n,n
COc1ccc(Nc2nnc(SCc3cn4c(C)cccc4n3)s2)cc1,n,n,n,n,n
CCC(=O)Nc1cccc(C(=O)N(Cc2ccccc2)Cc2ccccc2)c1,n,n,n,n,n
CCNC(=S)N/N=C/c1ccc(-c2ccccc2)o1,n,49,n,n,24
CCn1ncc(Cl)c1C(=O)NC(=S)Nc1ccccc1Br,x,n,n,n,33
O=C(NNC(=O)c1ccc(-c2ccccc2)cc1)c1ccccc1,n,67,n,n,20
COc1ccc(CN=C2NN=C(c3ccc(Cl)cc3)CS2)cc1,n,52,x,n,21
Cc1csc(N/N=C\c2cccnc2)n1,u,90.8,x,n[11.5 µM],58.4
